Phagocyt inh – inhibitors of macrophage phagocytosis, primary screen, imaging, J774A.1 cells, IgG beads; inhibition, % at 5 µM; J774A.1 macrophage IgG-bead phagocytosis; 0.07% of 110,000 active; AID 1029, 2008;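 active = inhibition above the mean of the plate negative controls plus 5 SD, cut at about 13% in these data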;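 also: phagocytic index as fraction of beads internalized from green versus red external bead signal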
GALR2 agonist – GALR2 receptor agonists, primary screen, cell-based. Galanin receptor type 2 (Homo sapiens), O43603. GALR2-expressing cells, agonist activation read-out. activation, % (no concentration beside the values). 0.48% of 140,000 active. AID 803, 2007; in the data active = activation above about 5%, passing the limit was not always enough
Target sequence (O43603 whole entry, looked up): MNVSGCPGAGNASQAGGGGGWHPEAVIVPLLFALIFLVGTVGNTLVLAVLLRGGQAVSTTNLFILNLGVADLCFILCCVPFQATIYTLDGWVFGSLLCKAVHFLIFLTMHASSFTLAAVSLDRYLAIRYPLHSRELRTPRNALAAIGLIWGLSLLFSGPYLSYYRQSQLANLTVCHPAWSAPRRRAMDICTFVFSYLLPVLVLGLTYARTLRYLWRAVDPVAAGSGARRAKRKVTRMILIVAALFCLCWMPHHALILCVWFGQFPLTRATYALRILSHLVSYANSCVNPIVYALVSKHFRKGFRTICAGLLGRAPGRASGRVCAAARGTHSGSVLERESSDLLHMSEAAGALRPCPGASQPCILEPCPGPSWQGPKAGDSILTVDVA
S1P2 ag – S1P2 receptor agonists, primary screen, cell-based | Sphingosine 1-phosphate receptor 2 (Homo sapiens), O95136 | 0.46% of 97,000 active | activation, % at 4.5 µM | S1P2-expressing cell line, agonist reporter read-out | AID 729, 2007; in the data active = activation above about 16%
GALR2 antag – GALR2 antagonists in receptor-expressing cells, primary screen | Galanin receptor type 2 (Homo sapiens), O43603 | antagonist mode | inhibition, % at 4 µM | 0.39% of 140,000 active;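 also: cells stimulated with galanin 1-16 at roughly its EC80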
S1P2 antag – human S1P2 receptor antagonists, primary screen, cell-based. Sphingosine 1-phosphate receptor 2 (Homo sapiens), O95136. cell-based S1P2 antagonist assay, inhibition at 5 uM. inhibition, % at 5 µM. 0.21% of 97,000 active. AID 736, 2007; in the data active = inhibition above about 45%;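 also: CRE beta-lactamase reporter cells expressing human S1P2 stimulated with S1P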
GALR2 ant conf – GALR2 antagonists, retest of hits, confirmation, cell-based. shares compounds with GALR2 antag. GALR2-expressing cells, antagonist mode, inhibition. inhibition, % at 4 µM. 60% of 480 active;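 also: cells stimulated with galanin at about its EC80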
BLA inhib ctr – inhibitors of NFAT-driven beta-lactamase reporter, confirmation, counter-screen for GALR2 antagonist project, CHO NFAT-bla cells, FRET readout; 36% of 480 active; inhibition, % at 4.2 µM; shares compounds with GALR2 antag; thapsigargin-stimulated;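 active = inhibition above the mean inhibition across tested compounds plus 3 SD, cut at about 27% in these data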
Hits are given with their value. Compounds with a hit are over-represented: about 1.3% of the library has one in this group of screens. Rule as the data show it, unless noted: active = inhibition above about 27%; inactive = the rest.

Results for Cc1cc(Nc2cccc(F)c2)nc(NCc2ccccc2)n1 ?
Phagocyt inh: inactive; GALR2 agonist: inactive; GALR2 antag: inactive

Results for O=C1c2cccc3c([N+](=O)[O-])ccc(c23)C(=O)N1c1ccccn1 ?
Phagocyt inh: inactive; GALR2 agonist: inactive; S1P2 ag: inactive; GALR2 antag: 34; S1P2 antag: 67; GALR2 ant conf: 49; BLA inhib ctr: 44

What do the screens show for `O=C(OCn1ncc(Br)c(Br)c1=O)c1ccc(F)cc1`?
Phagocyt inh: inactive; GALR2 agonist: inactive; S1P2 ag: inactive; GALR2 antag: 79; S1P2 antag: 54; GALR2 ant conf: 92; BLA inhib ctr: 95

Results for O=C1C=CC(=O)N1CCCCCCN1C(=O)C=CC1=O ?
Phagocyt inh: inactive; GALR2 agonist: inactive; GALR2 antag: 86.2; GALR2 ant conf: 78.1; BLA inhib ctr: 95.3

How did O=C1Nc2ccccc2/C1=C/C(=O)c1cccs1 do in these assays?
GALR2 agonist: inactive; S1P2 ag: inactive; GALR2 antag: 27.2; S1P2 antag: inactive; GALR2 ant conf: 30.2; BLA inhib ctr: inactive

What do the screens show for `COc1cc(Nc2cc(C)nc3ncnn23)cc(OC)c1`?
Phagocyt inh: inactive; GALR2 agonist: inactive; GALR2 antag: 30; GALR2 ant conf: inactive; BLA inhib ctr: inactive

What do the screens show for `COc1ccccc1NC(=O)/C(C#N)=C/c1cc([N+](=O)[O-])ccc1N1CCCC1`?
Phagocyt inh: inactive; GALR2 agonist: inactive; GALR2 antag: inactive

How did CC(=O)/C=C/n1c(=S)oc2ccccc21 do in these assays?
Phagocyt inh: inactive; GALR2 agonist: inactive; GALR2 antag: 42.2; GALR2 ant conf: 77.1; BLA inhib ctr: 64.5

Results for CCOc1ccc(C(=O)C(CCC(CN(C)C)C(=O)c2ccc(OCC)cc2)CN(C)C)cc1 (configuration not stated) ?
GALR2 agonist: inactive; GALR2 antag: 39; GALR2 ant conf: 28; BLA inhib ctr: 30

What do the screens show for `CNc1c([N+](=O)[O-])ncn1C`?
Phagocyt inh: inactive; GALR2 agonist: inactive; S1P2 ag: inactive; GALR2 antag: inactive; S1P2 antag: inactive

Results for N#Cc1c(NC(=O)/C=C/c2ccco2)sc2c1CCCC2 ?
Phagocyt inh: inactive; GALR2 agonist: 5.9; GALR2 antag: 31.0; GALR2 ant conf: 32.3; BLA inhib ctr: 64.3

How did O=C1c2cccc3c([N+](=O)[O-])ccc(c23)C(=O)N1c1nccs1 do in these assays?
Phagocyt inh: inactive; GALR2 agonist: inactive; S1P2 ag: inactive; GALR2 antag: 50; S1P2 antag: 51; GALR2 ant conf: 55; BLA inhib ctr: 35

Results for Cc1cc(C(=O)OCC(=O)Nc2ccccc2[N+](=O)[O-])c2ccccc2n1 ?
Phagocyt inh: inactive; GALR2 agonist: inactive; GALR2 antag: 40.3; GALR2 ant conf: inactive; BLA inhib ctr: inactive

What do the screens show for `Cc1ccc(/C=C2\C(=O)Nc3ccccc32)o1`?
Phagocyt inh: inactive; GALR2 agonist: inactive; GALR2 antag: inactive

What do the screens show for `COc1ccc(C(=O)C(CCCCC(CN(C)C)C(=O)c2ccc(OC)cc2)CN(C)C)cc1` (configuration not stated)?
GALR2 agonist: inactive; S1P2 ag: inactive; GALR2 antag: inactive; S1P2 antag: inactive

Results for Cc1sc2ncnc(NCCc3ccc(S(N)(=O)=O)cc3)c2c1C ?
Phagocyt inh: inactive; GALR2 agonist: inactive; S1P2 ag: inactive; GALR2 antag: 37; S1P2 antag: 63; GALR2 ant conf: 47; BLA inhib ctr: inactive

How did CCc1ccc2c(c1)C1(NN=C(c3cccc4ccccc34)S1)C(=O)N2 (configuration not stated) do in these assays?
GALR2 agonist: inactive; S1P2 ag: inactive; GALR2 antag: 29.4; S1P2 antag: inactive; GALR2 ant conf: inactive; BLA inhib ctr: inactive

What do the screens show for `CCOC(=O)CCc1c(C)c2ccc(O)cc2oc1=O`?
Phagocyt inh: inactive; GALR2 agonist: inactive; S1P2 ag: inactive; GALR2 antag: inactive; S1P2 antag: inactive

What do the screens show for `COc1ccc(OC)c(NC=C2C(=O)OC3(CCCCC3)OC2=O)c1`?
GALR2 agonist: inactive; S1P2 ag: inactive; GALR2 antag: 50; S1P2 antag: inactive; GALR2 ant conf: inactive; BLA inhib ctr: inactive

Results for O=c1c2[nH]c3ccccc3c2ncn1CCC1=CCCCC1 ?
Phagocyt inh: inactive; GALR2 agonist: inactive; S1P2 ag: inactive; GALR2 antag: inactive; S1P2 antag: inactive
